Screening results deposited in PubChem by several laboratories.
Most compounds without a hit are left out; they make up all but 0.5% or so of the library.
phage Ecoli inh: E. coli growth loss with phage present; growth absorbance; inhibition, % at 11.9 µM; 0.26% of 360,000 active; AID 651602; in the data active = inhibition above about 11%
Tat export inh: inhibitors of E. coli Tat protein transport; E. coli MC4100 TorA-mCherry Tat export, fluorescence; inhibition, % at 10 µM; 0.036% of 340,000 active; AID 488895;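 active = mean replicate inhibition at least 50% and at least half of replicates individually reaching 50%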;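 also: exported cargo escapes ClpAP degradation while cytoplasmic cargo is degraded and loses fluorescence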
AddAB inh: less growth of phage-infected E. coli with AddAB. AID 435030. inhibition, % at 11.9 µM. E. coli expressing H. pylori AddAB, absorbance growth. 0.29% of 330,000 active; in the data active = inhibition above about 12%
E coli growth-1: counter-screen for AddAB inhibitors: E. coli growth inhibition. E. coli V3065 growth, OD600 absorbance, 18 h. inhibition, % at 11.9 µM. 0.27% of 330,000 active. AID 449728;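 active = inhibition above the campaign's mean inhibition across all tested compounds plus 3 SD, cut at about 9.9% in these data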;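 also: uninfected addAB+ strain grown without phage in ampicillin broth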
E coli growth-2: inhibitors of Escherichia coli growth; OD600, 23 h; active compounds read low; 0.21% of 330,000 active; AID 1053175; OD600 absorbance (concentration not given with the values);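 active = OD600 absorbance below the run mean of sample wells minus 3.6 SD, in any replicate, cut at about 0.56 in these data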
AddAB conf: growth loss of T4-infected E. coli expressing H. pylori AddAB, confirmed. shares compounds with AddAB inh. E. coli V3065 expressing H. pylori AddAB, T4 phage, OD; T4 phage with gene 2 nonsense mutations. inhibition, % at 11.9 µM. 64% of 880 active;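 active = mean inhibition above a set limit taken from the earlier primary screen, cut at about 13% in these data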;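 also: higher means less bacterial growth since AddAB block lets phage replicate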
RecBCD counter: AddAB counter-screen: growth loss of RecBCD+ E. coli infected with mutant T4 phage; shares compounds with AddAB inh; E. coli V66 + mutant T4 phage, OD growth; inhibition, % at 11.9 µM; 73% of 880 active; AID 488955;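 active = mean inhibition above the mean of solvent-only control wells plus 3 SD, cut at about 4% in these data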;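 also: optical density read after an 18 h incubation at 37 °C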
bact viab count: counter-screen for AddAB inhibitors: inhibitors of bacterial viability; shares compounds with AddAB inh; 35% of 880 active; AID 488956; inhibition, % at 11.9 µM; absorbance (AddAB counterscreen); in the data active = inhibition above about 25%
RecBCD conf: confirmation: growth loss of phage-infected RecBCD+ E. coli (RecBCD inhibitor screen) | E. coli V66 + T4 2- phage, growth OD | inhibition, % at 11.9 µM | shares compounds with phage Ecoli inh | 45% of 890 active | AID 651982;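 active = mean inhibition over triplicates exceeding the hit threshold derived in the original primary screen, cut at about 11% in these data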
Ecoli viability: bacterial viability inhibition counter-screen for RecBCD. shares compounds with phage Ecoli inh. E. coli viability, absorbance (OD) growth. inhibition, % at 11.9 µM. 29% of 890 active; in the data active = inhibition above about 20%;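 also: E. coli strain V66 grown with compound alone and no phage infection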
AddAB phage OD: growth loss of phage-infected AddAB E. coli, RecBCD counter-screen; inhibition, % at 11.9 µM; AID 651984; E. coli expressing H. pylori AddAB + T4 phage, OD growth; gene 2 mutant T4, recBCD-deleted host; 45% of 890 active; shares compounds with phage Ecoli inh;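 active = mean inhibition above the solvent-only control wells' mean plus 3 SD, cut at about 22% in these data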;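 also: higher means less bacterial growth from phage killing when AddAB is blocked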
Hits are given with their value; . = inactive; / = no result given.

SMILES	phage Ecoli inh	Tat export inh	AddAB inh	E coli growth-1	E coli growth-2	AddAB conf	RecBCD counter	bact viab count	RecBCD conf	Ecoli viability	AddAB phage OD
CC1=NN(C(N)=S)C(=O)C1N=Nc1c(C)cc(C)cc1C (stereo unspecified)	.	.	.	.	.	/	/	/	/	/	/
Cc1ccc(-c2cc(-c3ccccc3O)nc(NN=Cc3cccnc3)n2)cc1	/	/	/	/	.	/	/	/	/	/	/
CS(=O)(=O)c1ccc([C@@H](O)[C@@H](CO)NC(=O)C(Cl)Cl)cc1	27	.	29	29	/	.	27	.	35	25	.
COc1ccc(OC2C=CC(c3ccccc3)OC2CON=C(C)CCC(=O)OCC2OC(c3ccccc3)C=CC2Oc2ccc(OC)cc2)cc1 (stereo unspecified)	/	/	/	/	.	/	/	/	/	/	/
O=C(NN=Cc1c[nH]c2ccccc12)c1cc(Cl)ccc1O	/	/	/	/	.	/	/	/	/	/	/
O=C(NN=Cc1sc(=O)n(Cc2ccc(Br)cc2)c1Cl)c1ccco1	/	/	/	/	.	/	/	/	/	/	/
CCn1cc(C(=O)O)c(=O)c2cc(F)c(N3CCN(C(=S)NC(=O)c4ccc(F)cc4)CC3)cc21	99	.	98	96	0.063	100	100	102	103	104	105
CC(=NNC(=O)c1nnn(-c2nonc2N)c1C(C)C)c1ccncc1	/	/	/	/	.	/	/	/	/	/	/
CCCOc1ccc(C(=O)NC(=S)N2CCN(c3cc4c(cc3F)c(=O)c(C(=O)O)cn4CC)CC2)cc1	98	62	99	97	0.084	103	101	105	103	103	101
CCCCC(=O)NC(c1ccc(N(CC)CC)cc1)c1ccc2cccnc2c1O (stereo unspecified)	19	.	20	17	/	24	17	.	12	.	.
CC(=O)N(O)CCCCCNC(=O)CCC(=O)N(O)CCCCCNC(=O)CCC(=O)N(O)CCCCCN	17	.	18	22	/	.	13	.	.	.	.
O=C(Oc1c(Cl)cc(Cl)c2cccnc12)c1cccs1	42	.	40	43	0.14	51	53	56	44	53	41
CC1CCc2cc(F)cc3c(=O)c(C(=O)O)cn1c23 (stereo unspecified)	100	56	100	100	0.062	99	31	100	102	103	102
Cc1cc(C)c([N+](=O)[O-])cc1-c1ccc(C=Nc2c(-c3ccco3)nc3ccccn23)o1	/	/	/	/	.	/	/	/	/	/	/
CC(C)C(=O)NC(c1cccc([N+](=O)[O-])c1)c1ccc2cccnc2c1O (stereo unspecified)	23	.	18	23	.	27	22	.	16	21	28
Cc1nnc(SCC2=C(C(=O)O)N3C(=O)C(NC(=O)Cn4nc(C(F)F)c(Cl)c4C)C3SC2)s1 (stereo unspecified)	.	.	.	.	.	/	/	/	/	/	/
CCc1ccc2[nH]c3nc(NN=Cc4ccc(O)cc4O)nnc3c2c1	/	/	/	/	.	/	/	/	/	/	/
C=C1c2cccc(O)c2C(=O)C2C(=O)[C@]3(O)C(=O)C(C(N)=O)C(=O)[C@@H](N(C)C)[C@@H]3[C@@H](O)[C@H]12 (stereo partly specified)	99	145	100	102	/	101	101	99	103	105	104
O=C(N[C@H](CO)[C@H](O)c1ccc([N+](=O)[O-])cc1)C(Cl)Cl	78	.	89	90	0.045	87	86	85	86	88	81
CC(=O)NC(c1ccc2ccccc2c1)c1ccc2cccnc2c1O (stereo unspecified)	24	.	30	27	/	28	22	.	16	20	32
CCOC(=O)NN=Cc1ccc([N+](=O)[O-])s1	/	/	/	/	.	/	/	/	/	/	/
CC1CCc2c(N3CCC(O)CC3)c(F)cc3c(=O)c(C(=O)O)cn1c23 (stereo unspecified)	103	60	101	102	0.059	96	99	97	102	103	103
NC1CCN(c2c(F)cc3c(=O)c(C(=O)O)cn(C4CC4)c3c2Cl)C1 (stereo unspecified)	99	149	97	98	0.066	102	100	102	101	101	99
O=C1NCCN1c1ncc([N+](=O)[O-])s1	98	.	100	101	0.066	96	95	96	96	97	101
CC(=O)Nc1ccc2nc(NC(=O)c3ccco3)sc2c1	.	.	.	.	.	/	/	/	/	/	/
SMILES	phage Ecoli inh	Tat export inh	AddAB inh	E coli growth-1	E coli growth-2	AddAB conf	RecBCD counter	bact viab count	RecBCD conf	Ecoli viability	AddAB phage OD
COc1cc(C=C(NC(=O)c2ccccc2Cl)C(=O)O)cc(OC)c1OC	/	/	/	/	.	/	/	/	/	/	/
COc1cccc(/C=N/Nc2ncnc(Cl)c2N)c1O	30	.	12	15	/	21	29	.	27	30	23
CCc1cn([C@H]2C[C@H](O)[C@@H](CO)O2)c(=O)[nH]c1=O	12	.	19	14	/	38	11	.	14	.	23
NC(=O)N/N=C/c1ccc([N+](=O)[O-])o1	63	.	101	101	/	98	40	98	34	57	103
COc1cccc(/C=N/Nc2ncnc3scc(-c4ccccc4)c23)c1O	11	.	15	17	/	.	12	.	.	.	.
c1ccc2c(c1)[nH]c1ccccc12	.	.	.	.	.	/	/	/	/	/	/
CCCN1C(=O)C(=Cc2ccc(C)s2)SC1=Nc1ccc(OC)cc1	/	/	/	/	.	/	/	/	/	/	/
CCCCC1CNC(=O)C(=O)N1CCCc1cc(OC)c(OC)c(OC)c1 (stereo unspecified)	/	/	/	/	.	/	/	/	/	/	/
COc1ccc(Br)cc1C=Nn1c(C)nc2ccccc2c1=O	/	/	/	/	.	/	/	/	/	/	/
O=C(Nc1ncc([N+](=O)[O-])s1)C1CC(=O)N(c2ccc(F)cc2)C1 (stereo unspecified)	.	.	.	.	.	/	/	/	/	/	/
CCN(CC)C(=O)c1ccc(/C=C/c2c[nH]c3ccccc23)[n+](C)c1	.	.	.	.	.	/	/	/	/	/	/
C=CC1=C(C(=O)O)N2C(=O)[C@@H](NC(=O)/C(=N\O)c3csc(N)n3)[C@H]2SC1 (stereo in doubt)	99	.	99	99	/	103	101	103	104	106	105
CCCCC(=O)NC(c1ccc(Cl)cc1)c1ccc2cccnc2c1O (stereo unspecified)	20	.	31	30	/	29	22	.	12	.	33
CCOc1ccc(NC(=O)Cn2cc(C(C)=O)c3ccccc32)cc1	.	.	.	.	.	/	/	/	/	/	/
COc1ccc(NC(=O)CC(C)=NNC(=O)c2cccs2)c([N+](=O)[O-])c1	/	/	/	/	.	/	/	/	/	/	/
CCCC(=O)NC(c1ccc(Cl)cc1Cl)c1ccc2cccnc2c1O (stereo unspecified)	24	.	20	27	/	20	20	.	16	.	25
O=C(NC(CO)C(O)c1ccc([N+](=O)[O-])cc1)C(Cl)Cl (stereo unspecified)	73	.	79	85	0.06	87	84	86	79	79	74
